The results in this text go back to PubChem BioAssay AID1745848 (National Center for Advancing Translational Sciences (NCATS), 2022).

The whole screen tested about 2,100 compounds, of which about 940 (45%) were called active. Another 48% or so got no clear call; they are omitted. The set was probably picked from earlier hits. Some of the results follow. A number with no mark means an inactive call. The call rests on the fitted dose curve; in most records, active means well fitted inhibition curve with a large enough effect; inconclusive means small, poorly fitted or top-dose-only effect; inactive means no such curve, though single readings can be large or run the other way.
Potency means the concentration at half of the fitted maximal effect.

This test can be described thus: Confirmatory qHTS for Inhibitors of ATXN expression. Further: nearly all actives have a fitted effect of over 65% in size.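 On activity change, negative = inhibition: 0% = DMSO vehicle wells and -100% = medium-only wells without cells.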 The following applies: ATXN2-luciferase reporter cells, luminescence, 24 h; series mostly up to 11.5 µM; activity change, negative = inhibition: at the top concentration. In outline: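 A titration, incubated 24 h with reporter cells expressing ATXN2-luciferase. Luminescence (SteadyGlo) gives ATXN2 expression, multiplexed GF-AFC fluorescence gives viability; normalised to DMSO and medium-only wells.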
In general terms: In qHTS, concentration-response curves come from the screen itself.
For the compound `CCN(CC)c1nc(-c2ccccn2)nc(-c2ccccc2)c1C#N`, the Potency was 7.08 µM (active).

Regarding `Cc1cc2nc(-c3nnnn3Cc3ccccc3)c(=O)[nH]c2cc1C`, the “activity change, negative = inhibition” value was -0.827%.

In the case of `COc1ccccc1C(=O)NNC(=S)NC(=O)c1ccco1`, the Potency is 6.31 µM (active).

For the compound `O=C(N/N=C/c1cc(Br)cc(Br)c1O)c1cccc(N2CCCC2=O)c1`, the Potency is 2 µM (active).

Consider `CC[C@@]1(O)C(=O)OCc2c1cc1n(c2=O)Cc2cc3c(CN(C)C)c(O)ccc3nc2-1`, for which the “activity change, negative = inhibition” value was -84.6% [at 57.5 µM].

As for `O=C(NC(Nc1ncc(S(=O)(=O)c2ccc([N+](=O)[O-])cc2)s1)(C(F)(F)F)C(F)(F)F)c1ccc(Cl)cc1`, the Potency is 3.55 µM (active).

Regarding `COC(/C(=N/O)c1ccc(Cl)cc1)c1ccccc1` (stereo not given), the “activity change, negative = inhibition” value was -30% [at 57.5 µM].

For `CCc1ccc(NC(=O)COc2ccc(/C=C(/C#N)c3nc4ccccc4[nH]3)cc2OC)cc1`, the Potency was 3.55 µM (active).

On to `O=C(N/N=C/c1cc(Br)ccc1O)C(c1ccncc1)N1CCOCC1` (stereo not given), for which the Potency was 14.1 µM (active).

Consider `Cc1ccc(N=Nc2ccc(O)c3ncccc23)cc1`, for which the Potency is 3.16 µM (active).

As to `O=[N+]([O-])c1ccc(O)c(/C=N/Nc2ccccn2)c1`, the Potency was 0.631 µM (active).

On to `CN1CCN(c2cc(-c3cc(O)c4ncccc4c3)ccn2)CC1`, for which the Potency is 12.6 µM (active).

In the case of `CN(c1ccccc1)S(=O)(=O)c1cccc(NC(=O)c2cc(=O)c3ccccc3o2)c1`, the Potency was 28.2 µM (active).

`COc1cc(/C=C/c2ccc3cccc(O)c3n2)cc(OC)c1OC`: the “activity change, negative = inhibition” value is -20.7% [at 57.5 µM].

On to `Cc1[nH]c(-c2ccc(F)cc2)cc1C(=O)N1CCN(c2ccc(Cl)cc2)CC1`, for which the Potency was 25.1 µM (active).

On to `CCn1c2ccccc2c2cc(/C=N/NC(=O)c3ccccc3)ccc21`, for which the Potency was 3.16 µM (active).

Regarding `CCOC(=O)C1CCN(c2ncnc3c2cnn3-c2ccc(Cl)cc2)CC1`, the Potency is 1.26 µM (active).

`Cc1cc(C)n(CCC(=O)N/N=C/c2ccc(O)cc2O)n1`: the Potency was 3.16 µM (active).

For `CN(C)CCNc1ccc2nnn3c4ccc(O)cc4c(=O)c1c23`, the Potency is 2 µM (active).

Regarding `Cc1ccc(S(=O)(=O)Nc2cc(Cl)c(O)c3ncccc23)cc1`, the Potency is 3.55 µM (active).

For the compound `Cc1ccc2nc(SCc3ccc([N+](=O)[O-])cc3)[nH]c2c1`, the “activity change, negative = inhibition” value is -6.34%.

Turning to `COC1C=CC=C(C)C(=O)NC2=CC(=O)C(N)=C(CC(C)CC(OC)C(O)C(C)C=C(C)C1OC(N)=O)C2=O` (stereo not given), the Potency is 0.282 µM (active).

Turning to `CCc1nc2c(OCCOc3ccc(F)cc3)cccn2c1N(C)C(=O)c1ccco1`, the “activity change, negative = inhibition” value is -22.2% [at 57.5 µM].

As for `COc1ccccc1CNc1nc(NCc2ccc(NC(C)=O)cc2)c2sccc2n1`, the Potency was 3.16 µM (active).

For the compound `Cc1cccc2c1-c1sc(C(=O)Nc3ccccc3N3CCN(C)CC3)cc1CO2`, the Potency is 25.1 µM (active).

In the case of `Oc1c(C(c2ccccn2)N2CCC(Cc3ccccc3)CC2)cc(Cl)c2cccnc12` (stereo not given), the Potency was 28.2 µM (active).

As for `Cc1cc(OCC(=O)NC(C)c2ccccc2)ccc1[N+](=O)[O-]` (stereo not given), the “activity change, negative = inhibition” value is -13.6%.

Consider `CC(C)(C)c1cc[n+](C2=C([O-])c3ccccc3C(=O)/C2=N\S(=O)(=O)c2cccs2)cc1`, for which the Potency was 1.12 µM (active).

In the case of `COc1cc([C@@H]2c3cc4c(cc3[C@@H](O[C@@H]3O[C@@H]5CO[C@@H](C)O[C@H]5[C@H](O)[C@H]3O)[C@H]3COC(=O)[C@H]23)OCO4)cc(OC)c1O`, the Potency is 0.631 µM (active).

`Nc1ncn([C@@H]2O[C@H](CO)[C@@H](O)[C@H]2O)c(=O)n1`: the Potency is 3.98 µM (active).

Take `O=C(CCC(=O)Nc1cc(C(F)(F)F)ccc1Cl)N/N=C\c1cc([N+](=O)[O-])ccc1O`: the Potency is 3.16 µM (active).

For the compound `Cc1ccnc(NC(=O)C2CCN(S(=O)(=O)c3c(C)c(C)cc(C)c3C)CC2)c1`, the Potency is 2.24 µM (active).

Turning to `CCCC[C@@H](CNC)NC[C@H](NCCCCC1CCCCC1)C(C)C`, the Potency is 28.2 µM (active).

Regarding `CCOc1ccc(Nc2c3ccccc3nc3ccccc23)cc1`, the Potency is 12.6 µM (active).

As for `Oc1[nH]c2ccc(Br)cc2c1N=NC(=S)N1CCOCC1`, the Potency is 0.631 µM (active).

With `Cc1ccc(NC(=O)/C=C/c2ccc([N+](=O)[O-])s2)c(C)c1`, the Potency is 1.41 µM (active).

As for `Cc1cc(C)cc(NC(=O)CSc2nc3[nH]ncc3c(=O)[nH]2)c1`, the Potency is 2.51 µM (active).

Regarding `COC(=O)c1ccccc1S(=O)(=O)NNC(=O)Nc1ccccc1`, the “activity change, negative = inhibition” value was -24.3%.

Take `COc1cnc(-c2ccccn2)nc1Oc1ccc(Cl)c2ccccc12`: the Potency was 3.16 µM (active).

For the compound `CCOC(=O)c1c(NC(=O)CSc2nnnn2-c2ccccc2)sc2c1CC(C)(C)NC2(C)C`, the Potency is 3.55 µM (active).

With `O=C(C(Br)=Cc1ccccc1)c1ccccc1`, the Potency was 10 µM (active).

On to `Cc1[nH]n(-c2ccccc2)c(=O)c1C=Nc1cccc2cccnc12`, for which the Potency was 1.78 µM (active).

`CC[C@H]1CN2CCc3cc(OC)c(OC)cc3[C@@H]2C[C@@H]1C[C@H]1NCCc2cc(OC)c(OC)cc21`: the Potency is 0.0447 µM (active).

For the compound `Oc1c(Cl)cc(Cl)cc1/C=N/Nc1ncc(Br)cn1`, the Potency is 2.51 µM (active).

Turning to `COCC(C)n1c(C)cc(C(=O)COC(=O)c2cccn2C)c1C` (stereo not given), the Potency was 2.24 µM (active).

`CCCOc1ccc(C(=O)NC(=S)NNC(=O)c2c(-c3ccccc3)noc2C)cc1`: the “activity change, negative = inhibition” value was -5.12%.

For `CCCCC(=O)NC(c1ccccc1Cl)c1ccc2cccnc2c1O` (stereo not given), the Potency is 2 µM (active).

`CN(CC(=O)NCc1ccc(F)cc1)CC(=O)Nc1ccc(Cl)c(C(F)(F)F)c1`: the Potency is 25.1 µM (active).

In the case of `Cc1occc1C(=O)N/N=C/c1c(O)ccc2ccccc12`, the Potency is 1.78 µM (active).

`CC(Nc1ccccc1CO)C(=O)Nc1cccc(Cl)c1Cl` (stereo not given): the Potency is 2.24 µM (active).

`O=C(OCCN1C(=O)c2cccc3c(N4CCOCC4)ccc(c23)C1=O)c1ccccc1Cl`: the Potency was 5.01 µM (active).

Regarding `CCN(CC)CCNC(=O)C1CCN(S(=O)(=O)c2c(C)noc2/C=C/c2ccccc2F)CC1`, the Potency is 3.16 µM (active).

In the case of `COC1=CC(=O)C=C(OC)C1(O)CC(C)=O`, the “activity change, negative = inhibition” value was -9.18% [at 57.5 µM].

Turning to `O=S(=O)(c1ccc(F)cc1)c1snnc1-c1ccccc1`, the Potency is 15.8 µM (active).

As to `CC(C)CC(NC(=O)c1ccc(Cl)cc1)C(=O)OCC(=O)c1ccc2c(c1)NC(=O)CO2` (stereo not given), the Potency was 28.2 µM (active).

With `COc1ccc(CC(=O)Nc2nc(-c3ccc(F)c(F)c3)cs2)cc1OC`, the Potency was 4.47 µM (active).

Turning to `CC(C)CC(=NNC(=O)c1ccncc1)c1cc(Cl)ccc1O`, the Potency is 0.708 µM (active).

With `CC(SC(C)C(=O)NN=Cc1cccc(Cl)c1)C(=O)NN=Cc1cccc(Cl)c1` (stereo not given), the “activity change, negative = inhibition” value was -31.9%.

As to `OC(CN1CCCCC1)Cn1c2ccc(Cl)cc2c2cc(Cl)ccc21` (stereo not given), the Potency is 3.16 µM (active).

Regarding `COc1ccc(N(C(=O)c2snc(C(N)=O)c2N)C(C(=O)NCc2ccc(F)cc2)c2ccc(O)cc2)cc1` (stereo not given), the “activity change, negative = inhibition” value was -19.9% [at 57.5 µM].

Take `O=C(CSCc1ccc(Cl)cc1)Nc1cc([N+](=O)[O-])ccc1O`: the “activity change, negative = inhibition” value was -3.54%.

`CCOC(=O)c1c(-c2ccccc2)oc2cc(CN(C)C)c(O)c(CN(C)C)c12`: the Potency was 3.16 µM (active).

For `Cc1cc(/C=N/n2cnnc2)c(C)n1-c1ccc(OCc2ccc(Cl)cc2Cl)cc1`, the Potency is 7.94 µM (active).

As for `Cc1cc(Oc2ccc(Cl)cc2)nc(-c2ccccn2)n1`, the “activity change, negative = inhibition” value is -20.3% [at 57.5 µM].

Consider `O=C(CNC(=O)c1ccc(F)cc1)N/N=C/c1cc(Br)ccc1OC(=O)/C=C/c1ccco1`, for which the Potency is 15.8 µM (active).

As to `Cc1ccc(NC(=O)CNc2cccc(Br)c2)cc1S(=O)(=O)N1CCOCC1`, the “activity change, negative = inhibition” value is -21.3%.

On to `NC(=O)c1cc([N+](=O)[O-])ccc1NCc1ccc(N)cc1`, for which the Potency was 4.47 µM (active).

For `O=C(COC(=O)c1cc([N+](=O)[O-])ccc1N1CCOCC1)Nc1ccc(Cl)cn1`, the Potency is 6.31 µM (active).

Take `Cc1ccn2c(Nc3ccccc3)c(-c3ccccn3)nc2c1`: the Potency was 0.708 µM (active).

Regarding `COc1ccc(CNCC(O)(c2ccc(Cl)cc2)c2ccc(Cl)cc2)cc1OC`, the Potency was 3.16 µM (active).

Regarding `CC1(C)COCN1S(=O)(=O)c1ccc(C(=O)Nc2nnc(-c3ccc(Cl)s3)o2)cc1`, the Potency is 1.12 µM (active).

As for `Cc1cc(C)cc(NC(=O)c2ccc([N+](=O)[O-])o2)c1`, the Potency is 2.82 µM (active).

With `CCCCCCc1cc2cc(S(=O)(=O)c3ccc(C)cc3)c(=O)oc2cc1O`, the “activity change, negative = inhibition” value is -15.6%.

Consider `CCCC(=O)NC(c1ccc(C(C)C)cc1)c1ccc2cccnc2c1O` (stereo not given), for which the Potency is 0.178 µM (active).

Consider `CCCCOc1ccc(C(=O)NNC(=O)c2cnccn2)cc1OC`, for which the Potency is 17.8 µM (active).

Take `O=C(CCCC(=O)Nc1cccc(Br)c1)N/N=C/c1cc([N+](=O)[O-])ccc1O`: the Potency was 3.16 µM (active).

With `COc1ccc(/C=C/C(=O)c2ccc([N+](=O)[O-])o2)cc1OC`, the Potency was 7.94 µM (active).

Regarding `Cc1ccc2nc(-c3ccccn3)c(NC3CCCC3)n2c1`, the “activity change, negative = inhibition” value is -29.6%.

`Oc1c(C(Nc2nccs2)c2ccc(C(F)(F)F)cc2)ccc2cccnc12` (stereo not given): the Potency is 1.78 µM (active).

As for `Cc1nc2ccc(NC(=O)c3ccc(S(=O)(=O)N(C)c4ccccc4)cc3)cc2s1`, the Potency is 2.24 µM (active).

Regarding `CCOC(=O)C(C(C)=O)c1c(Br)c(O)c(O)c2c(C(=O)c3ccc(C)cc3)coc12` (stereo not given), the Potency was 5.62 µM (active).

Regarding `Cc1cc(C2=NNC(=NC3CC3)SC2)c(C)n1-c1ccccc1F`, the Potency was 0.126 µM (active).

For the compound `CCCCC(=O)NC(c1ccc(Cl)cc1)c1ccc2cccnc2c1O` (stereo not given), the Potency is 1.41 µM (active).

Regarding `Cc1ccc(F)cc1-c1cc2nc(NCCCN(C)C)n(C)c(=O)c2s1`, the Potency was 17.8 µM (active).

For `COc1ccccc1OCCN1CSC(=S)N(C)C1`, the Potency is 17.8 µM (active).

As to `O=c1oc2ccccc2c(O)c1Cc1cc(Cl)c2cccnc2c1O`, the Potency was 15.8 µM (active).

Turning to `COc1cccc(NC(=O)/C=C/c2ccc(S(=O)(=O)N3CCOCC3)cc2)c1`, the “activity change, negative = inhibition” value was -14.6% [at 57.5 µM].

For `Cc1sc(NC(=O)c2cc(-c3ccc(Cl)cc3)nc3ccccc23)c(C(N)=O)c1C`, the Potency is 7.08 µM (active).

As to `CC(=O)c1sc(C(C)(C)C)cc1NC(=O)/C=C/C(=O)O`, the Potency was 17.8 µM (active).

Regarding `O=C(c1cc(COc2cccc(C(F)(F)F)c2)on1)N1CCC(c2ccncc2)CC1`, the “activity change, negative = inhibition” value is -5.04%.

For the compound `CCN(c1ccccc1)S(=O)(=O)c1ccc(C(=O)N(CCCN(C)C)c2nc3c(C)cccc3s2)cc1`, the Potency is 25.1 µM (active).

For the compound `Cc1cc(C)nc(N/N=C2/CCCC/C2=C\c2ccccc2)n1`, the Potency is 2.82 µM (active).

`COc1ccc2nc(C)cc(NCc3ccc(F)cc3)c2c1`: the Potency is 3.98 µM (active).

For `Cc1ccc(C)n1-c1ccc(C(=O)N2CCC(C(N)=O)CC2)cc1`, the “activity change, negative = inhibition” value is 0.758%.

In the case of `O=C(/C=C/Nc1ccc(S(=O)(=O)Nc2ncccn2)cc1)c1ccc(Cl)c(Cl)c1`, the “activity change, negative = inhibition” value was -22.7% [at 57.5 µM].
